HIF act: HIF pathway transcriptional activators, primary screen, cell-based, U2OS HRE-luciferase, luminescence | U2OS HRE-luciferase reporter; normalized: DMSO 0%, desferrioxamine 100% | activation, % at 7.5 µM (by protocol) | 0.32% of 300,000 active | AID 1910, 2009;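 active = mean activation of at least 10% of the iron chelator positive control signal, with at least half of replicates also reaching 10%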
NPR1 activator: GC-A stimulated cGMP production enhancers – HEK293 GC-A cells, cGMP TR-FRET, EC30 ANP, primary screen; Atrial natriuretic peptide receptor 1 (Homo sapiens), P16066; 0.14% of 370,000 active; 0% at EC30 ANP, 100% saturating ANP; activation, % at 10 µM; in the data active = activation above about 40%
KLK7 zymogen act: proKLK7 zymogen activators, primary screen, biochemical, fluorescence intensity. activation, % at 7 µM. 0.9% of 370,000 active. AID 652039, 2013. purified proKLK7, EDANS-DABCYL substrate fluorescence; 100% is mature enzyme control, 0% vehicle;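 active = activation above the mean of all tested compounds plus 3 SD, computed per campaign excluding outliers beyond control limits, cut at about 13% in these data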
Target sequence (P49862 whole entry, looked up): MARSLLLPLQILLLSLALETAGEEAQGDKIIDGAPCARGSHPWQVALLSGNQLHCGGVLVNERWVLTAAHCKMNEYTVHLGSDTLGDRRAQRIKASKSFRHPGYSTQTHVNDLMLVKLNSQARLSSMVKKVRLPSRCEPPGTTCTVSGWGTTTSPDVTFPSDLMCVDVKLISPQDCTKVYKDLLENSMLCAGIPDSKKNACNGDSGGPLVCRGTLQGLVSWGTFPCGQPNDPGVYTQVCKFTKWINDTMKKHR
GC-B act: human GC-B receptor activators, primary screen, HEK293 GC-B cells, cGMP TR-FRET, EC30 CNP; Atrial natriuretic peptide receptor 2 (Homo sapiens), P20594; 0% at EC30 CNP, 100% saturating CNP; activation, % at 10 µM; 0.11% of 370,000 active; AID 1920062, 2024;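 active = activation at 10 µM reaching about 35% in either raw or pattern-adjusted values, limit read from the data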
KLK7 act conf: proKLK7 zymogen activators, confirmation, biochemical, fluorescence intensity, triplicate. shares compounds with KLK7 zymogen act. purified proKLK7, EDANS-DABCYL substrate fluorescence; scaled: vehicle 0, mature enzyme 100. activation, % at 7 µM. 68% of 3,200 active. AID 686949, 2013;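 active = activation, as change over the incubation, above the mean of all tested compounds plus 3 SD, cut at about 13% in these data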
EDANS-DABCYL int: EDANS-DABCYL substrate optical interference, artefact control for kallikrein-7 zymogen activator project, biochemical, fluorescence intensity, high throughput | shares compounds with KLK7 zymogen act | no enzyme, 4 h; solvent 0%, active enzyme control 100% | activation, % at 7 µM | 80% of 3,200 active;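 active = activation above the all-compound mean plus 3 SD, ignoring values outside control-based bounds, cut at about 4.8% in these data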;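 also: value is the 4 h activation minus the activation read at time zero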
K7 EDANS ctr: EDANS fluorescence interference in dose response, no enzyme; shares compounds with KLK7 zymogen act; EDANS-DABCYL peptide fluorescence interference; EC50, µM; 20% of 250 active;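 active = compounds that raise the fluorescence signal in this interference counterscreen, with EC50 at or below 10 µM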;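 also: intact quenched peptide substrate alone read at 355 nm excitation and 520 nm emission; signal is fluorescence gain from T0 to T4 after four hours at room temperature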
Each line names hits and unclear results; the compound was inactive in the other large screens (follow-up assays come after a bar, where shown). An excerpt weighted towards active compounds, which were near 1.3% of everything screened.

O=c1c(-c2ccccc2)coc2c(CN3CCCC3)c(O)ccc12	KLK7 zymogen act 67 | KLK7 act conf 39 | EDANS-DABCYL int 49
COC(=O)Cn1c2ccccc2c(=O)n1C(C)CBr (stereo not given)	KLK7 zymogen act 67 (no result: HIF act) | KLK7 act conf 62 | EDANS-DABCYL int 55
Cc1cccn2c(=O)c3cc(C(=O)NCc4cccnc4)c(=N)n(C(C)C)c3nc12	KLK7 zymogen act 134 | KLK7 act conf 51 | EDANS-DABCYL int 67
CCNS(=O)(=O)c1ccc2c3c(cccc13)C(=O)N2	KLK7 zymogen act 85.9 | KLK7 act conf 67.8 | EDANS-DABCYL int 81.8
O=C(COC(=O)c1ccccc1NCCO)Nc1ccc(S(=O)(=O)NC2=NCCCCC2)cc1	KLK7 zymogen act 23 (no result: HIF act) | KLK7 act conf inactive | EDANS-DABCYL int inactive
Cc1cccc(C2CC3(CC(C)(C)NC(=S)N3)Oc3cc(O)ccc32)c1 (stereo not given)	none
O=C(/C=C/c1ccc2c(c1)OCO2)Nc1nncs1	KLK7 zymogen act 13.1 | KLK7 act conf inactive | EDANS-DABCYL int inactive
Cc1ccc(S(=O)(=O)N2CCOC23CCN(C(=O)c2ccc(Cl)cc2Cl)CC3)cc1	none
COC(=O)[C@]12C[C@H](CC(=O)N3CCCCC3)C(=O)N(Cc3ccc(Cl)cc3Cl)C1=C[C@H](C(C)(C)C)O[C@@H]2C	none (no result: HIF act)
N#Cc1cc(-c2ccccc2)c[nH]c1=O	KLK7 zymogen act 20 | KLK7 act conf inactive | EDANS-DABCYL int 10
CCOC(=O)C1CCN(c2ncnc3c2[nH]c2cccc(OC)c23)CC1	KLK7 zymogen act 19 | KLK7 act conf 23 | EDANS-DABCYL int 14 | K7 EDANS ctr inactive
CCc1ccccc1NC(=O)[C@@H]1CCCN1S(=O)(=O)c1cccc2cccnc12	none (no result: HIF act, KLK7 zymogen act)
CC(=O)c1cccc(Nc2nc(-c3ccccc3)nc3ccccc23)c1	none
COc1cc(C(=O)NCCCCc2ccccc2)cc(OC)c1OC	none
Cc1ccc2c(c1)COc1c3ccc(C(=O)N[C@@H](C)CO)cc3nn1-2	KLK7 zymogen act 14 | KLK7 act conf inactive | EDANS-DABCYL int inactive
O=C(O)CCc1nn2c3ccccc3n(CCN3CCCCC3)c2nc1=O	KLK7 zymogen act 46.2 | KLK7 act conf inactive | EDANS-DABCYL int 11.0
CCCCOCCCNC(=O)C[C@@H]1C(=O)N2CCCC3=C2[C@@]1(C(=O)OCC)CCC3	none (no result: HIF act)
CCc1cc2c(nc1CC)CCCN2C	KLK7 zymogen act 29.5 (no result: HIF act) | KLK7 act conf inactive | EDANS-DABCYL int inactive
CCOc1ccc2c(c1)sc1nc(C(=O)OC)cc(=O)n12	KLK7 zymogen act 17 | KLK7 act conf 15 | EDANS-DABCYL int 16
O=C1OCCN1C(=O)[C@H]1[C@H](c2ccc(F)cc2)C(c2ccc(F)cc2)=NN1c1ccccc1	none
COC(=O)c1cc(=O)nc2sc3cc(OC)ccc3n12	KLK7 zymogen act 29 | KLK7 act conf 22 | EDANS-DABCYL int 24
CCC[C@H]1[C@@H](NC(=O)Nc2ccc3c(c2)OCO3)CC[C@@]23CCCN2C(=O)CCC[C@@H]13	none (no result: HIF act, KLK7 zymogen act)
Cc1ccc2c(c1)COc1c3ccc(C(=O)NC(C)C)cc3nn1-2	none
O=c1c2ccccc2nc2ccccn12	KLK7 zymogen act 50 | KLK7 act conf 42 | EDANS-DABCYL int 41
CCCN1CCN(CCCNC(=O)c2cc3c(s2)-c2c(C)cccc2OC3)CC1	KLK7 zymogen act 42 | KLK7 act conf 63 | EDANS-DABCYL int 71
COc1cccc2c1cc1c(=O)n(CC(=O)NCCCN3CCN(C)CC3)nc(C)n12	KLK7 zymogen act 60.0 | KLK7 act conf 82.8 | EDANS-DABCYL int 76.4
Cc1ccc(-c2nc(CS(=O)CC(=O)NCCN3CCCCCC3)c(C)o2)cc1 (stereo not given)	none
C[C@@H]1OCN(C)[C@H]2C[C@H]3c4[nH]c5cccc(-c6ccc7c(c6)OCO7)c5c4CCN3C[C@@H]12	none (no result: HIF act)
CC(C)C[C@H](NC1(C(=O)NC2CCCCC2)CCOCC1)C(=O)NCC(c1ccccc1)c1ccccc1	none (no result: HIF act, KLK7 zymogen act)
COc1ccc(-c2cc3ccccc3c(=O)o2)cc1	KLK7 zymogen act 21 (no result: HIF act) | KLK7 act conf inactive | EDANS-DABCYL int inactive
COc1ncc(-c2cc(C(C)=O)c3n(c2=O)CCC3)c(OC)n1	none (no result: HIF act)
COc1nc(OC)nc(N2CCC(C(=O)NCc3ccccc3OC)CC2)n1	none (no result: HIF act)
Fc1ccccc1-c1nc(NCc2ccco2)c2ccccc2n1	none
O=C(NNC(=O)c1ccccc1Br)c1cccc(Cl)c1	none
CCCC(=O)Nc1c(-c2ccccc2OC)c(=O)c2ccccc2n1C	none (no result: HIF act)
C=CCn1c2ccccc2c2nnc(SCC(N)=O)nc21	none
Nc1ccc2c(c1)nnn2-c1ccccc1	KLK7 zymogen act 31 | KLK7 act conf 45 | EDANS-DABCYL int 44
Cc1cc(C)cc(-c2c(C(=O)c3ccccc3)[nH]c(N)c2C(=O)NCCc2c[nH]c3ccccc23)c1	none (no result: HIF act, KLK7 zymogen act)
Cn1c(SCC(=O)NCC2CCCO2)ncc(C(=O)Nc2ccc(F)cc2)c1=O (stereo not given)	none
CC(C)(C)N(Cc1cn(CC2CCCCC2)nn1)S(=O)(=O)c1ccc(F)cc1Br	none (no result: HIF act)
O=C(CCN1C(=O)S/C(=C/c2ccc(F)cc2)C1=O)Nc1ccc(O)c(C(=O)O)c1	none
COc1ccc(N(CC(=O)NCc2ccc(F)cc2)C(=O)c2snc(C(N)=O)c2N)cc1OC	KLK7 zymogen act 15 | KLK7 act conf inactive | EDANS-DABCYL int inactive
COC(=O)C[C@@H]1CC[C@@H]2[C@@H](COc3ccc(NC(=O)c4ccc(F)cc4)cc3C(=O)N2C)O1	none (no result: HIF act)
COc1ccc(O)c(C(=O)c2cnn(C(=O)c3cccc(N(C)C)c3)c2)c1	KLK7 zymogen act 51 (no result: HIF act) | KLK7 act conf 168 | EDANS-DABCYL int 157
COc1ccc(-c2cc(=O)c3cccc(CC(=O)O)c3o2)cc1	KLK7 zymogen act 79 (no result: HIF act) | KLK7 act conf 83 | EDANS-DABCYL int 81
COCCN(C(=O)c1ccc(-c2ccc(Cl)cc2)o1)c1c(N)n(Cc2ccccc2)c(=O)[nH]c1=O	KLK7 zymogen act 38.9 | KLK7 act conf 28.6 | EDANS-DABCYL int 29.6
CCN(CC)S(=O)(=O)c1ccc2c3c(cccc13)C(=O)N2	KLK7 zymogen act 23.0 | KLK7 act conf 14.6 | EDANS-DABCYL int 20.6
CS(=O)(=O)Nc1ccc(C(=O)Nc2ccc3ccccc3c2)cc1	KLK7 zymogen act 13 | KLK7 act conf inactive | EDANS-DABCYL int inactive
